We go through four compounds from PubChem BioAssay (EPA / NIEHS).

Active and inactive are the calls of the source. Rule for the calls: active = hit-call score of the fitted dose curve at least 0.9, where 1 is the maximum; inactive = score below 0.9.

Common to all, as to details: mRNA level, 48 h; actives raise or lower the signal
Read-out in test [1]: Interleukin 6 Receptor (IL6R), IL6R (gene 3570)
Put plainly: LTEA_HepaRG_IL6R: Life Technologies and Expression Analysis (LTEA) Assay for Interleukin 6 Receptor (IL6R) using HepaRG (AID 2283510). The method, boiled down: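 HepaRG, 48 h exposure, 8-pt half-log series, top 100 uM, 0.5% DMSO vehicle, duplicates. Read-out: TaqMan qRT-PCR of IL6R transcript, housekeeping-gene normalized. Gain or loss fitted relative to DMSO baseline.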

Read-out in test [2]: Potassium channel subfamily K member 1 (KCNK1), KCNK1 (gene 3775)
Description: LTEA_HepaRG_KCNK1: Life Technologies and Expression Analysis (LTEA) Assay for Potassium channel subfamily K member 1 (KCNK1) using HepaRG (AID 2283511). The method, boiled down: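 HepaRG, 48 h exposure, 8-pt half-log series top 100 uM, 0.5% DMSO vehicle, duplicates. Readout: KCNK1 transcript by qRT-PCR (Fluidigm array), housekeeping-normalized; bidirectional curve fit relative to DMSO baseline.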

Read-out in test [3]: Keratin 19 (KRT19), KRT19 (gene 3880)
Put plainly: LTEA_HepaRG_KRT19: Life Technologies and Expression Analysis (LTEA) Assay for Keratin 19 (KRT19) using HepaRG (AID 2283512). Put shortly: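 KRT19 transcript levels, measured by Fluidigm qRT-PCR against three housekeeping genes, are fitted for gain or loss of signal relative to DMSO. Human HepaRG cells receive test chemicals (top 100 uM, half-log steps, 0.5% DMSO) for 48 hours.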

Read-out in test [4]: JUN Transcription Factor, JUN (gene 3725)
Description: LTEA_HepaRG_JUN: Life Technologies and Expression Analysis (LTEA) Assay for JUN Transcription Factor using HepaRG (AID 2283513). Put shortly: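 HepaRG, 48 h exposure, 8-pt half-log series top 100 uM, 0.5% DMSO, duplicate. JUN mRNA by qRT-PCR (Fluidigm), housekeeping-normalized (ACTB/GAPDH/POLR2A); bidirectional curve fit vs DMSO baseline.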

Read-out in test [5]: Lipase C (LIPC), LIPC (gene 3990)
Put plainly: LTEA_HepaRG_LIPC: Life Technologies and Expression Analysis (LTEA) Assay for Lipase C (LIPC) using HepaRG (AID 2283514). Put shortly: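 HepaRG, 48 h exposure, 8-pt half-log series from 100 uM in 0.5% DMSO, duplicates. Readout: LIPC mRNA by Fluidigm qRT-PCR, housekeeping-normalized (ACTB/GAPDH/POLR2A). Gain or loss fitted bidirectionally against DMSO baseline.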

Read-out in test [6]: Lipoprotein lipase (LPL), LPL (gene 4023)
Put plainly: LTEA_HepaRG_LPL: Life Technologies and Expression Analysis (LTEA) Assay for Lipoprotein lipase (LPL) using HepaRG (AID 2283515). Put shortly:
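HepaRG, 48 h exposure, 8-pt half-log dilutions from 100 uM, 0.5% DMSO vehicle, duplicates; qRT-PCR (Fluidigm array) of LPL mRNA vs housekeeping genes; bidirectional curve fit relative to DMSO baseline.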

Read-out in test [7]: MicroRNA 122 (MIR122), gene 406906
Description: LTEA_HepaRG_MIR122: Life Technologies and Expression Analysis (LTEA) Assay for MicroRNA 122 (MIR122) using HepaRG (AID 2283516). Note: the transcript read is the microRNA miR-122. Put shortly: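 qRT-PCR read-out (TaqMan, Fluidigm array), normalized to three housekeeping genes; HepaRG cells dosed 48 h at 8 concentrations up to 100 uM in 0.5% DMSO, duplicate; gain or loss fitted against DMSO baseline.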

Read-out in test [8]: matrix metalloproteinase-10 (MMP10), MMP10 (gene 4319)
Put plainly: LTEA_HepaRG_MMP10: Life Technologies and Expression Analysis (LTEA) Assay for matrix metalloproteinase-10 (MMP10) using HepaRG (AID 2283517). Put shortly:
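Transcript levels come from Fluidigm qRT-PCR normalized to three housekeeping genes, with curves fitted bidirectionally against 0.5% DMSO. Human HepaRG cells were dosed for 48 hours at concentrations up to 100 uM.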

Read-out in test [9]: matrix metalloproteinase-3 (MMP3), MMP3 (gene 4314)
Description: LTEA_HepaRG_MMP3: Life Technologies and Expression Analysis (LTEA) Assay for matrix metalloproteinase-3 (MMP3) using HepaRG (AID 2283519). The method, boiled down: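 qRT-PCR read-out of MMP3 mRNA (normalised to three housekeeping genes) in HepaRG liver cells after 48 h chemical exposure; 8-point half-log series, top 100 uM, 0.5% DMSO vehicle. Bidirectional curve fitting against DMSO baseline.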

Read-out in test [10]: Paternally Expressed 10 (PEG10), PEG10 (gene 23089)
Put plainly: LTEA_HepaRG_PEG10: Life Technologies and Expression Analysis (LTEA) Assay for Paternally Expressed 10 (PEG10) using HepaRG (AID 2283520).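 For AC50: differentiated HepaRG human liver cells in serum-free induction medium with 0.5% DMSO; PEG10 transcript by qRT-PCR normalised to ACTB GAPDH and POLR2A.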 The method, boiled down:
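qRT-PCR read-out: PEG10 mRNA normalised to three housekeeping genes, fitted bidirectionally against 0.5% DMSO vehicle. HepaRG cells received test chemicals for 48 h in serum-free induction medium, 8 points, top 100 uM, half-log steps.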

Read-out in test [11]: Nuclear factor NF-kappa-B p105 subunit (Homo sapiens) (UniProt P19838)
Description: LTEA_HepaRG_NFKB1: Life Technologies and Expression Analysis (LTEA) Assay for Nuclear Factor Kappa B Subunit 1 (NFKB1) using HepaRG (AID 2283521).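 For outcome: differentiated human HepaRG liver cells in serum-free induction medium; TaqMan qRT-PCR transcript normalised to ACTB GAPDH and POLR2A housekeeping genes.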 Put shortly: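 HepaRG, 48 h exposure; 8-pt half-log series from 100 uM in 0.5% DMSO; duplicates. Readout: NFKB1 mRNA by qRT-PCR (Fluidigm arrays), housekeeping-normalized. Gain/loss fit vs DMSO baseline.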

Read-out in test [12]: Protein phosphatase 2A (PPP2R4), PTPA (gene 5524)
Description: LTEA_HepaRG_PPP2R4: Life Technologies and Expression Analysis (LTEA) Assay for Protein phosphatase 2A (PPP2R4) using HepaRG (AID 2283522). Put shortly:
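HepaRG, 48 h exposure, 8-pt half-log series from 100 uM, 0.5% DMSO vehicle, duplicates. Readout: PPP2R4 mRNA, Fluidigm qRT-PCR, housekeeping-normalized. Bidirectional curve fit vs DMSO baseline.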

Read-out in test [13]: Phosphatase and tensin (PTEN), PTEN (gene 5728)
Description: LTEA_HepaRG_PTEN: Life Technologies and Expression Analysis (LTEA) Assay for Phosphatase and tensin (PTEN) using HepaRG (AID 2283523). The method, boiled down:
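HepaRG, 48 h exposure, 8-pt half-log series from 100 uM top, 0.5% DMSO vehicle, duplicates. Readout: Fluidigm qRT-PCR of PTEN transcript; housekeeping normalization (ACTB, GAPDH, POLR2A). Gain or loss fitted relative to DMSO baseline.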

Read-out in test [14]: Pyruvate Dehydrogenase Kinase 4 (PDK4), PDK4 (gene 5166)
Description: LTEA_HepaRG_PDK4: Life Technologies and Expression Analysis (LTEA) Assay for Pyruvate Dehydrogenase Kinase 4 (PDK4) using HepaRG (AID 2283525). Put shortly: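 HepaRG (human liver line), 48 h chemical exposure, 8-pt half-log CRC top 100 uM, 0.5% DMSO vehicle, duplicates. Readout: TaqMan qRT-PCR of PDK4 mRNA, housekeeping-normalized; gain/loss fit relative to DMSO baseline.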

Read-out in test [15]: NAD(P)H dehydrogenase [quinone] 1 (NQO1), NQO1 (gene 1728)
Description: LTEA_HepaRG_NQO1: Life Technologies and Expression Analysis (LTEA) Assay for NAD(P)H dehydrogenase [quinone] 1 (NQO1) using HepaRG (AID 2283526). Put shortly: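 qRT-PCR read-out (Fluidigm TaqMan), normalized to three housekeeping genes, after 48 h chemical exposure of HepaRG cells. Concentrations: eight points, top 100 uM, half-log steps, 0.5% DMSO vehicle. Gain or loss of signal fitted relative to DMSO.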

Read-out in test [16]: Nuclear factor erythroid 2-related factor 2 (Homo sapiens) (UniProt Q16236)
Description: LTEA_HepaRG_NFE2L2: Life Technologies and Expression Analysis (LTEA) Assay for Nuclear factor erythroid 2-related factor 2 (NFE2L2) Transcription Factor using HepaRG (AID 2283527).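 For outcome: TaqMan qRT-PCR transcript level normalised to ACTB GAPDH and POLR2A housekeeping genes.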 The method, boiled down:
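HepaRG, 48 h dosing, 8-pt half-log series from 100 uM in 0.5% DMSO, duplicates. Read-out: NFE2L2 mRNA by qRT-PCR (ACTB/GAPDH/POLR2A normalization). Bidirectional curve fit vs DMSO baseline.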

Read-out in test [17]: succinate dehydrogenase complex iron sulfur subunit B (SDHB), SDHB (gene 6390)
Put plainly: LTEA_HepaRG_SDHB: Life Technologies and Expression Analysis (LTEA) Assay for succinate dehydrogenase complex iron sulfur subunit B (SDHB) using HepaRG (AID 2283528). Put shortly:
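Readout is SDHB transcript level by qRT-PCR, normalised to three housekeeping genes and fitted bidirectionally against 0.5% DMSO vehicle. Human HepaRG cells were treated for 48 h at up to 100 uM.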

Read-out in test [18]: Signal transducer and activator of transcription 3 (Homo sapiens) (UniProt P40763)
Put plainly: LTEA_HepaRG_STAT3: Life Technologies and Expression Analysis (LTEA) Assay for Signal transducer and activator of transcription (STAT3) using HepaRG (AID 2283529). Put shortly: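 HepaRG, 48 h exposure, 8-pt half-log series (top 100 uM), 0.5% DMSO vehicle, duplicates. Readout: STAT3 transcript by Fluidigm qRT-PCR, housekeeping-normalized; bidirectional fit vs DMSO baseline.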

Read-out in a further test: MYC, MYC (gene 4609)
Description: LTEA_HepaRG_MYC: Life Technologies and Expression Analysis (LTEA) Assay for MYC using HepaRG (AID 2283518). Put shortly:
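HepaRG, ~100,000 cells/well, collagen I; 48 h plating; serum-free induction medium; 48 h dosing, duplicate, 100 uM top, half-log, 0.5% DMSO; total RNA → qRT-PCR MYC; gain/loss fit vs DMSO.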

Sequence of Signal transducer and activator of transcription 3 (Homo sapiens) (P40763 whole entry, looked up): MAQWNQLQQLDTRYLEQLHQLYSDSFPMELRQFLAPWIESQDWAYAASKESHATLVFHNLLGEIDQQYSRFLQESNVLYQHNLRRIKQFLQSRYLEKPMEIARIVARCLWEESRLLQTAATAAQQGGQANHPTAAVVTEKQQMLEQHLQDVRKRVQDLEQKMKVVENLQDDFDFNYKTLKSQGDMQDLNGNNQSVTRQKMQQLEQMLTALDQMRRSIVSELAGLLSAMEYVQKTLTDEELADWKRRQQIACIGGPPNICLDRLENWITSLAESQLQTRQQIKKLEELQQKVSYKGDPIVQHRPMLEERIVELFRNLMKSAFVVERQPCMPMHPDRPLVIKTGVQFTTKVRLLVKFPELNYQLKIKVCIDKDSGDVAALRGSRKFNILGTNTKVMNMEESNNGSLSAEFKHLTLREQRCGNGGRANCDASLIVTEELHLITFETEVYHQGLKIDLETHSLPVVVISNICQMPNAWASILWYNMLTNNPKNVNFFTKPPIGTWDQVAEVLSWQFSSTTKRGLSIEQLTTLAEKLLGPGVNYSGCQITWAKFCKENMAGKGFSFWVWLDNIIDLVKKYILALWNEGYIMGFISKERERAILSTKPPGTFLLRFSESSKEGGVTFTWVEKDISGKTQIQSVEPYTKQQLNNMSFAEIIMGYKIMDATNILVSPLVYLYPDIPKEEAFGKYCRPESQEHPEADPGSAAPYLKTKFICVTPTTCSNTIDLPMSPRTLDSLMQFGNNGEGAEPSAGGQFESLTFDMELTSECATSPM
Sequence of Nuclear factor NF-kappa-B p105 subunit (Homo sapiens) (P19838 whole entry, looked up): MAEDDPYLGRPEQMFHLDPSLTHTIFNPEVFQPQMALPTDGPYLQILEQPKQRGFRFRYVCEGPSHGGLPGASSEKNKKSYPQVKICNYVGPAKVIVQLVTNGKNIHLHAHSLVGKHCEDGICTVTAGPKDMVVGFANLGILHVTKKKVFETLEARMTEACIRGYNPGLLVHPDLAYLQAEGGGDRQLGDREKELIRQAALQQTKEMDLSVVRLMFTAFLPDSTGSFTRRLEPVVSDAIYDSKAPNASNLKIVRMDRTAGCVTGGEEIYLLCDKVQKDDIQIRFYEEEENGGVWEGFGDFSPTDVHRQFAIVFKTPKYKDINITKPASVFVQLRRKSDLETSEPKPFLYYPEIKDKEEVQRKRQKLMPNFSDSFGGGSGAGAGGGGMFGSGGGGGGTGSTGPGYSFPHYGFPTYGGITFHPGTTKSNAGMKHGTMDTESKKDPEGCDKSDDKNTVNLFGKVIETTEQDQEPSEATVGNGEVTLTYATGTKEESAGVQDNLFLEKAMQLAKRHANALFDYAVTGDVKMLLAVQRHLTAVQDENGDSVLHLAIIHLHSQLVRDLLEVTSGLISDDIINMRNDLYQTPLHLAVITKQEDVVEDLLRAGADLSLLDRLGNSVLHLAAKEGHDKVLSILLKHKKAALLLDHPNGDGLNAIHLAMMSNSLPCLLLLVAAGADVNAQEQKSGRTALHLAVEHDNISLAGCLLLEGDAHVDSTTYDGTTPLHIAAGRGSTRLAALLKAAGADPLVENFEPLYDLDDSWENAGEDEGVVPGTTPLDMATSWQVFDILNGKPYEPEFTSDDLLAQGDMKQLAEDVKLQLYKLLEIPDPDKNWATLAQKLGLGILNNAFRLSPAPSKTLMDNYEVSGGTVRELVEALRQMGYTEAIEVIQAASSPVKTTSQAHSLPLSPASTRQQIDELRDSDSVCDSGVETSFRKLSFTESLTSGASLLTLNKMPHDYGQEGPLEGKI
Sequence of Nuclear factor erythroid 2-related factor 2 (Homo sapiens) (Q16236 whole entry, looked up): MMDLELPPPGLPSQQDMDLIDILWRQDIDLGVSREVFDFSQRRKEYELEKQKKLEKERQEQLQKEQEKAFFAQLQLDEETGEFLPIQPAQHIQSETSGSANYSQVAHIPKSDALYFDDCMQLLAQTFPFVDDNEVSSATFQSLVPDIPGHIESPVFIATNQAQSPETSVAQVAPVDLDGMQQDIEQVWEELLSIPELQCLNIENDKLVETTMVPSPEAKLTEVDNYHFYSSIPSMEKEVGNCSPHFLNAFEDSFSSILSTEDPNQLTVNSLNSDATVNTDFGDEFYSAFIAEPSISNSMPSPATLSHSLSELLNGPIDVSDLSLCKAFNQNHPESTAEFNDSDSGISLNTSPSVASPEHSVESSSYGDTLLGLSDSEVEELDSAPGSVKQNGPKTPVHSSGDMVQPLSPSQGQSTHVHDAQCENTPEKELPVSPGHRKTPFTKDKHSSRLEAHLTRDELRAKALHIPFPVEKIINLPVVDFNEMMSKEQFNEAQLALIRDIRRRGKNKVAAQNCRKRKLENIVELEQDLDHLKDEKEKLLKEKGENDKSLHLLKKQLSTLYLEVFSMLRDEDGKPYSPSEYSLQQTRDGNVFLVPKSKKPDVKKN

As to `CCCCC(O)(Cn1cncn1)c1ccc(Cl)cc1Cl` (configuration not stated), the call in test [1], in test [3], in test [4], in test [11], in test [12] and in test [13] was inactive. In addition, the compound was called inactive in [17]. The AC50 was 41.3 µM (active) in [2]; 75.2 µM (active) in test [5]; 50 µM (active) in [6]; 77 µM (active) in test [7]; 67.4 µM (active) in [8]; 92.3 µM (active) in [9]. The AC50 in test [10] was 50 µM (active); in [14] it was 78.8 µM (active); in test [15] it was 50 µM (active); in test [16], 50 µM (active); in [18], 85.9 µM (active).

Regarding `Cc1c(COC(=O)[C@@H]2[C@H](/C=C(\Cl)C(F)(F)F)C2(C)C)cccc1-c1ccccc1`, the call in test [1], in test [2], in test [3], in test [4], in test [5] and in test [6] was inactive. Also, the compound was called inactive in test [7], in test [8], in [9], in [10], in [12] and in [13]. Moreover, the call in test [14], in [15], in [16], in test [17] and in [18] was inactive. For the same compound, the AC50 in test [11] is 0.703 µM (active).

On to `CC(C)Nc1nc(Cl)nc(NC(C)C)n1`, for which the outcome in test [1], in [2], in test [3], in test [4], in test [5] and in test [6] was inactive. Also, the outcome is “inactive” in test [7]; “inactive” in test [8]; “inactive” with MYC, MYC (gene 4609); “inactive” in test [9]; “inactive” in test [12]; “inactive” in [13]. The outcome in [14], in test [15], in test [16], in [17] and in test [18] was inactive. Also, the AC50 in test [10] is 27.2 µM (active).

On to `CC1(C)CON(Cc2ccccc2Cl)C1=O`, for which the compound was called inactive in test [1], in [2], in test [3], in [4], in test [5] and in test [6]. The outcome in [7], in test [8], in test [9], in [11], in test [12] and in [13] was inactive. Besides, the compound was classed as inactive in test [14], in test [15], in test [16], in [17] and in [18]. Besides, the AC50 in test [10] was 22.5 µM (active).

In general, AC50 refers to the midpoint of the concentration-response curve, whichever way the signal moves.
